This is an account of results in PMC5700166.

Positions count from the first letter of the chain named.

Holding throughout (experiment): protein-binding microarray (PBM); PBM: ~300 nM protein, 6 mM HEPES pH 7.8, 80 mM KCl, 0.5 mM EDTA, 0.5 mM EGTA, 6% glycerol, 35 ng/ul poly-dIdC, 1% milk, 1 h, room temperature; Ap Aiptasia and Nv Nematostella (sea anemones) / Co Capsaspora / Aq Amphimedon (sponge) / Dm Drosophila / Hu human; RHD is the Rel homology domain; high values mean tight binding
Holding throughout (conditions): dsDNA, one strand shown

Test [1] concerns the target T1, GST-Ap-NF-kB RHD (Exaiptasia pallida (Aiptasia), UniProt A0A913YAJ5 2-422).
T1 sequence: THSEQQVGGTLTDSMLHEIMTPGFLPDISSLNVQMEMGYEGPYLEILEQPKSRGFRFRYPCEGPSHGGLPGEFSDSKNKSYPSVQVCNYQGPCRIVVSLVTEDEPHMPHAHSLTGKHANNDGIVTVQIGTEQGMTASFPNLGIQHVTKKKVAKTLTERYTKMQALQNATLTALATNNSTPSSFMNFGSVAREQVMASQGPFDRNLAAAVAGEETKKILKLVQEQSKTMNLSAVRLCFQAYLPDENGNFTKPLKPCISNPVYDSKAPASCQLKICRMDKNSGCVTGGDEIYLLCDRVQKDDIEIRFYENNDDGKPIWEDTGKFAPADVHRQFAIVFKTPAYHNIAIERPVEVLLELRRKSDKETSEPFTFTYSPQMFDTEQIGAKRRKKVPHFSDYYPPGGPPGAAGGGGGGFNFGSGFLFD

The target in test [2] is T2, GST-Nv-NF-kB (Cys allele) (Nematostella vectensis, UniProt E5G601 2-411).
T2 sequence: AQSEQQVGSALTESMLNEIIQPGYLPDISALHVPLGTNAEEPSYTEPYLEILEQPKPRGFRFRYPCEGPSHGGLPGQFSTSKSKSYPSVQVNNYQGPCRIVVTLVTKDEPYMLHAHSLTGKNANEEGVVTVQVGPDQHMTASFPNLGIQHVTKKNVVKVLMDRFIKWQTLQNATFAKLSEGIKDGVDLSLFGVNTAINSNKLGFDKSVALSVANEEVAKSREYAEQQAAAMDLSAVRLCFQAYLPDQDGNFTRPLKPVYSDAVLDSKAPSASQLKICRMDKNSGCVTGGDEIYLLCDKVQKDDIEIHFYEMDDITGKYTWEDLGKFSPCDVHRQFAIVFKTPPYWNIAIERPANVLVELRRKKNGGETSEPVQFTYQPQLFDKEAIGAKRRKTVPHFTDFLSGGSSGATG

Test [3] deals with T3, GST-Nv-NF-kB (Ser allele) (Nematostella vectensis, UniProt A7UNT2 2-411).
T3 sequence: T2 sequence with Q21R, C66S, S207N, E215Q, V217A, E225K, A268E, D399E

In test [4] the target is T4, GST-Co-NF-kB (Capsaspora owczarzaki, UniProt F1ARL5 200-546).
T4 sequence: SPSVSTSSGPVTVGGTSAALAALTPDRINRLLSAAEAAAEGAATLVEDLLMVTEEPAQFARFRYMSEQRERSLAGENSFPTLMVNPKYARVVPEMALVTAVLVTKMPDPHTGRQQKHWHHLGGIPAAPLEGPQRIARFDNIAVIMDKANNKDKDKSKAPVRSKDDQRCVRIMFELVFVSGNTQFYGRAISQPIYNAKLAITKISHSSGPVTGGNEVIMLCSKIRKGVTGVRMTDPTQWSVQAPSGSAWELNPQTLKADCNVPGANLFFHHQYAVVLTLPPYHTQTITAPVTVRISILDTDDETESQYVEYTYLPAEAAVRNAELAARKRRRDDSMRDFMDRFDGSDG

The target in test [5] is T5, GST-Dm-Relish (Drosophila melanogaster, UniProt Q94527 99-473).
T5 sequence: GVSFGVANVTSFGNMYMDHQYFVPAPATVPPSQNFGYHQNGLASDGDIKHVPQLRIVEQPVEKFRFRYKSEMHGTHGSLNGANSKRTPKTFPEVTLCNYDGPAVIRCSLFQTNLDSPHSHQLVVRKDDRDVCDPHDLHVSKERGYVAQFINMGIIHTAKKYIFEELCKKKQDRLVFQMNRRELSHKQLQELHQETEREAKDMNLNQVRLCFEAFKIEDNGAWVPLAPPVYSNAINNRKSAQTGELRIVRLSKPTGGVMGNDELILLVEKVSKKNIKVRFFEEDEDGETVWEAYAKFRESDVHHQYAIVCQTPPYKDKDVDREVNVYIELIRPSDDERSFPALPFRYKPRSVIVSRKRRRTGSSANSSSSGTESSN

Test [6] concerns the target T6, GST-Aq-NF-kB (Amphimedon queenslandica, UniProt A9Y5G7 2-389).
T6 sequence: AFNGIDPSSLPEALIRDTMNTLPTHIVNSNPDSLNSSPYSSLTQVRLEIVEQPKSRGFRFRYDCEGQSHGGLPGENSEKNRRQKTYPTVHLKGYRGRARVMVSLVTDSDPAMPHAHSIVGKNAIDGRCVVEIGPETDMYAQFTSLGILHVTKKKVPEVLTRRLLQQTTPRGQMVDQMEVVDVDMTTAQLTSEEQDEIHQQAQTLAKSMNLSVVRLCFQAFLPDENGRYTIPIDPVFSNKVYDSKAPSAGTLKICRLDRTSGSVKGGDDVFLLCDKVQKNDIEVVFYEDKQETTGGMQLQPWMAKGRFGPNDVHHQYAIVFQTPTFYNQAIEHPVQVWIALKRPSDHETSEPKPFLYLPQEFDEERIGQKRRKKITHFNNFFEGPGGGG

Test [7] concerns the target GST-Hu-p50 (Homo sapiens, UniProt P19838 7-356).

GST-Hu-p50, sequence (P19838 7-356): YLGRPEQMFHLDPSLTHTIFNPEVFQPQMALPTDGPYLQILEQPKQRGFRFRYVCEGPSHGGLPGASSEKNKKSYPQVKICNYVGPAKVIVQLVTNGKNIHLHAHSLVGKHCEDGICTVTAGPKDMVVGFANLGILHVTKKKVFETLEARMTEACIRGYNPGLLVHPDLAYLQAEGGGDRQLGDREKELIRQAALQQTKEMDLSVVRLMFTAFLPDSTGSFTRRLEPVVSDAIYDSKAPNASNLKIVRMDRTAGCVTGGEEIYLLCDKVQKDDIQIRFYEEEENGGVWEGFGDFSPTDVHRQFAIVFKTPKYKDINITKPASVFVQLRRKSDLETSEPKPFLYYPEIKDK

On to “CCGATTAACATCAATACTTCCCCTGATGTTAATCGGGTCTTGATTCGCTTGACGCTGCTG”, for which the binding signal in test [1] amounted to 5.61 z-score; in test [2], 7.52 z-score; in test [3], 9.37 z-score; in test [4], 6.89 z-score; in test [5], 7.81 z-score; in test [6], 5.35 z-score. The sequence further gave a binding signal in test [7] of 6.19 z-score.

Regarding “CCGATTAACATCAGGGAATGCCCTGATGTTAATCGGGTCTTGATTCGCTTGACGCTGCTG”, the binding signal in test [1] came out at 5.58 z-score; in test [2], 7.18 z-score; in test [3], 4.19 z-score; in test [4], 1.43 z-score; in test [5], 7.7 z-score; in test [6], 7.91 z-score. In test [7], the binding signal came to 3.67 z-score.

For the sequence “CCGATTAACATCAAAAATCCCCGTGATGTTAATCGGGTCTTGATTCGCTTGACGCTGCTG”, the binding signal in test [1] worked out at 9.77 z-score; in test [2] it was 10.8 z-score; in test [3], 11.1 z-score; in test [4], 6.22 z-score; in test [5], 10.1 z-score; in test [6], 8.1 z-score. The binding signal in test [7] is 7.67 z-score.

Take “CCGATTAACATCAAAAATCTCCCTGATGTTAATCGGGTCTTGATTCGCTTGACGCTGCTG”: the binding signal was determined as 3.7 z-score in test [1]; 6.51 z-score in test [2]; 6.86 z-score in test [3]; 3.4 z-score in test [4]; 2.94 z-score in test [5]; 6.14 z-score in test [6]. The binding signal in test [7] is 4.72 z-score.

Consider “CCGATTAACATCAGAAACTCCCCTGATGTTAATCGGGTCTTGATTCGCTTGACGCTGCTG”, for which the binding signal in test [1] is 8.69 z-score; in test [2], 7.68 z-score; in test [3], 7.84 z-score; in test [4], 5.37 z-score; in test [5], 7.08 z-score; in test [6], 7.47 z-score. Besides, the binding signal in test [7] was found to be 6.42 z-score.

For the sequence “CCGATTAACATCAAGGGGGAGAATGATGTTAATCGGGTCTTGATTCGCTTGACGCTGCTG”, the binding signal in test [1] worked out at 5.78 z-score; in test [2], 6.63 z-score; in test [3] it was 7.33 z-score; in test [4] it was 7.92 z-score; in test [5], 2.2 z-score; in test [6], 4.93 z-score. Besides, the binding signal in test [7] was determined as 6.83 z-score.

As for “CCGATTAACATCAGGGGGATCTATGATGTTAATCGGGTCTTGATTCGCTTGACGCTGCTG”, the binding signal in test [1] turned out to be 6.31 z-score; in test [2], 5.52 z-score; in test [3], 6.98 z-score; in test [4], 4.28 z-score; in test [5], 5.1 z-score; in test [6] it was 4.5 z-score. In test [7], this sequence returned a binding signal of 5.83 z-score.

On to “CCGATTAACATCAAAACTCCCCCTGATGTTAATCGGGTCTTGATTCGCTTGACGCTGCTG”, for which the binding signal in test [1] is 9.31 z-score; in test [2] it was 8.47 z-score; in test [3], 9.96 z-score; in test [4] it was 9.22 z-score; in test [5], 8.02 z-score; in test [6], 7.6 z-score. Moreover, the binding signal in test [7] stood at 8.06 z-score.

Regarding “CCGATTAACATCAGGGGAGTTCATGATGTTAATCGGGTCTTGATTCGCTTGACGCTGCTG”, the binding signal in test [1] came to 5.95 z-score; in test [2], 4.23 z-score; in test [3], 4.73 z-score; in test [4] it was 3.54 z-score; in test [5] it was 3.15 z-score; in test [6], 3.96 z-score. For the same sequence, the binding signal in test [7] was 4.11 z-score.

For the sequence “CCGATTAACATCACACAACCCCCTGATGTTAATCGGGTCTTGATTCGCTTGACGCTGCTG”, the binding signal in test [1] was found to be 5.16 z-score; in test [2], 3.73 z-score; in test [3] it was 4.93 z-score; in test [4] it was 2.31 z-score; in test [5], 4.91 z-score; in test [6], 3.93 z-score. The same sequence gave a binding signal in test [7] of 4.68 z-score.

Consider “CCGATTAACATCAAACATTCCCATGATGTTAATCGGGTCTTGATTCGCTTGACGCTGCTG”, for which the binding signal in test [1] came to 1.96 z-score; in test [2], 3.21 z-score; in test [3] it was 2.5 z-score; in test [4] it was 2.38 z-score; in test [5] it was 1.59 z-score; in test [6] it was 3.52 z-score. Moreover, the binding signal in test [7] was 2.11 z-score.

With “CCGATTAACATCACGGGGGTTCCTGATGTTAATCGGGTCTTGATTCGCTTGACGCTGCTG”, the binding signal was 9.11 z-score in test [1]; 5.77 z-score in test [2]; 4.99 z-score in test [3]; 2.92 z-score in test [4]; 9.73 z-score in test [5]; 6.72 z-score in test [6]. Also, in test [7], the binding signal amounted to 5.25 z-score.

With “CCGATTAACATCAGGGAAACATATGATGTTAATCGGGTCTTGATTCGCTTGACGCTGCTG”, the binding signal in test [1] was 2.23 z-score; in test [2], 3.74 z-score; in test [3], 4.15 z-score; in test [4], 5.27 z-score; in test [5], 1.07 z-score; in test [6], 4.73 z-score. This sequence also showed a binding signal in test [7] of 1.78 z-score.

With “CCGATTAACATCAAAAAAATCCCTGATGTTAATCGGGTCTTGATTCGCTTGACGCTGCTG”, the binding signal worked out at 6.44 z-score in test [1]; 7.72 z-score in test [2]; 6.74 z-score in test [3]; 2.41 z-score in test [4]; 8.77 z-score in test [5]; 7.45 z-score in test [6]. Also, the binding signal in test [7] was determined as 5.87 z-score.

“CCGATTAACATCACAATTCCCCCTGATGTTAATCGGGTCTTGATTCGCTTGACGCTGCTG”: the binding signal in test [1] is 7.95 z-score; in test [2] it was 8.27 z-score; in test [3] it was 9.39 z-score; in test [4], 8.14 z-score; in test [5], 5.44 z-score; in test [6], 6.33 z-score. Moreover, in test [7], the binding signal amounted to 7 z-score.

Consider “CCGATTAACATCAGGGAAGTTTATGATGTTAATCGGGTCTTGATTCGCTTGACGCTGCTG”, for which the binding signal in test [1] came to 4.29 z-score; in test [2], 4.93 z-score; in test [3], 4.78 z-score; in test [4] it was 2.58 z-score; in test [5], 3.35 z-score; in test [6] it was 5.26 z-score. For the same sequence, the binding signal in test [7] came to 3.73 z-score.

Regarding “CCGATTAACATCACCCAATTCCCTGATGTTAATCGGGTCTTGATTCGCTTGACGCTGCTG”, the binding signal is 3.33 z-score in test [1]; 3.63 z-score in test [2]; 4.42 z-score in test [3]; 2.69 z-score in test [4]; 1.62 z-score in test [5]; 2.94 z-score in test [6]. In test [7], this sequence gave a binding signal of 2.81 z-score.

Consider “CCGATTAACATCAAAACTTCCCCTGATGTTAATCGGGTCTTGATTCGCTTGACGCTGCTG”, for which the binding signal was 8.71 z-score in test [1]; 10.4 z-score in test [2]; 12.1 z-score in test [3]; 9.44 z-score in test [4]; 8.98 z-score in test [5]; 8.18 z-score in test [6]. Moreover, in test [7], the binding signal is 7.33 z-score.

As to “CCGATTAACATCAGGCATCCCCATGATGTTAATCGGGTCTTGATTCGCTTGACGCTGCTG”, the binding signal was 3.84 z-score in test [1]; 2.84 z-score in test [2]; 3.73 z-score in test [3]; 1.82 z-score in test [4]; 3.01 z-score in test [5]; 2.63 z-score in test [6]. The binding signal in test [7] turned out to be 2.9 z-score.
